{"source": "the supplement of paper PMC11732987", "about": "“Enantioselective OTUD7B fragment discovery through chemoproteomics screening and high-throughput optimisation” (Communications Chemistry, 2025)", "experiment_in_all_cases": "log2 ratio of Biotin-Ahx-Ub-VS probe labelling (fragment/DMSO); higher = less target engagement (more negative = stronger competition), active = hit call of the paper (q ≤ 0.05, log2 ratio ≤ -1)", "details_in_all_cases": "compound concentration: 200 uM; treatment time: 3 h", "key": {"USP19": {"biological_target": "T1, USP19 (UniProt O94966)", "T1 sequence (whole entry)": "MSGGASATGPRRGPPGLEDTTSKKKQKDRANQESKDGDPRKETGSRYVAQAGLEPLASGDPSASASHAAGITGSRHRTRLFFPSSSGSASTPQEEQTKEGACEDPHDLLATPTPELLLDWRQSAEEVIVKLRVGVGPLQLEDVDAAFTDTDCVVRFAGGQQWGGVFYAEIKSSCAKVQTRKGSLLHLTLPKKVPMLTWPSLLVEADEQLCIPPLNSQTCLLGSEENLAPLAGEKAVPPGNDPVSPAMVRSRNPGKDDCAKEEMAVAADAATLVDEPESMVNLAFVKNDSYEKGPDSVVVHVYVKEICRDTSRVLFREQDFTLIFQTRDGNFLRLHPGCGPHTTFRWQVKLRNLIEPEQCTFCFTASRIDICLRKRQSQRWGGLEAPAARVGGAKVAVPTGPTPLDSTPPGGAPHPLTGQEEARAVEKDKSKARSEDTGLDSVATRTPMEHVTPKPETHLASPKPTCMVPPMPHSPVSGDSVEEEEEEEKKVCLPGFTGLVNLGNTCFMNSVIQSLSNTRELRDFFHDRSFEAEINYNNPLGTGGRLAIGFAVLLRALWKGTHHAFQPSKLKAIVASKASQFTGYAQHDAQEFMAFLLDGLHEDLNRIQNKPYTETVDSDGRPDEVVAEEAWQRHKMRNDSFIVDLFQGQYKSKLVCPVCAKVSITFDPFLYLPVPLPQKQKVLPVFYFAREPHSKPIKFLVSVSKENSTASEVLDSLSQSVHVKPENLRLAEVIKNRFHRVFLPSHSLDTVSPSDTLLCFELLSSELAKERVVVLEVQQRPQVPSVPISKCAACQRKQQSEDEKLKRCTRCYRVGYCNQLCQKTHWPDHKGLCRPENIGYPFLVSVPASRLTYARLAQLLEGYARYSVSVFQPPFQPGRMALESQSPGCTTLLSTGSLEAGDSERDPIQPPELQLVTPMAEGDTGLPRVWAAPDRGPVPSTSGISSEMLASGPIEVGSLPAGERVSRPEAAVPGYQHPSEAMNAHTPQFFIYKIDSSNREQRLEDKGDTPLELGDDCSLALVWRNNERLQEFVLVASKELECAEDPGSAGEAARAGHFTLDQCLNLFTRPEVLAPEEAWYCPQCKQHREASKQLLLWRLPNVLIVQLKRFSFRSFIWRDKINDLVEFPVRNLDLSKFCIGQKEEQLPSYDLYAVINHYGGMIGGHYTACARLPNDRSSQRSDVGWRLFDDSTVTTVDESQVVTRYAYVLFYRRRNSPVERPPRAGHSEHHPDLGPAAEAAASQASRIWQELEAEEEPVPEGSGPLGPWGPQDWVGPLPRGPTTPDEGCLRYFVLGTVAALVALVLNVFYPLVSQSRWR", "summary_of_the_method": "(§1)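 Labelled DUBs were enriched with NeutrAvidin, digested with LysC and trypsin, and run by diaPASEF LC-MS/MS. The labelling used Biotin-Ahx-Ub-VS at 0.5 µM final for 1 h on HEK293T lysate (495 µg per sample) previously treated in triplicate with fragment at 200 µM or vehicle for 3 h. Values are average log2 fragment/vehicle ratios by unpaired t-test on global-median-normalised Spectronaut quantities of proteins with ≥2 unique peptides.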"}, "USP22": {"biological_target": "T2, USP22 (UniProt Q9UPT9)", "T2 sequence (whole entry)": "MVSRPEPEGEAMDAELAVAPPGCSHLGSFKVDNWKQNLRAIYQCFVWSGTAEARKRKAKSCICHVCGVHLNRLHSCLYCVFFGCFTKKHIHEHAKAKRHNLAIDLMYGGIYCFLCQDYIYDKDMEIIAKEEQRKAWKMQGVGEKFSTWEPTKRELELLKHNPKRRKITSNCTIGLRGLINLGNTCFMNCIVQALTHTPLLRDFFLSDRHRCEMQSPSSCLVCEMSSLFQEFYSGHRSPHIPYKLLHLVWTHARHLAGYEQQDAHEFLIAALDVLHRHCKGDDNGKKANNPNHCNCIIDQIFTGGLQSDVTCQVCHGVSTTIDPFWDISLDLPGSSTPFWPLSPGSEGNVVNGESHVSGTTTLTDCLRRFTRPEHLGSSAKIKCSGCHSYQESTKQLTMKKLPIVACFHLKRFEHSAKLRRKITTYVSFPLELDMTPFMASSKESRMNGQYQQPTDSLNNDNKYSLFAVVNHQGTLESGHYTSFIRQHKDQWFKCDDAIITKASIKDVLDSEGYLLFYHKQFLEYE", "summary_of_the_method": "as §1"}, "USP24": {"biological_target": "USP24 (UniProt Q9UPU5)", "sequence (Q9UPU5 whole entry)": "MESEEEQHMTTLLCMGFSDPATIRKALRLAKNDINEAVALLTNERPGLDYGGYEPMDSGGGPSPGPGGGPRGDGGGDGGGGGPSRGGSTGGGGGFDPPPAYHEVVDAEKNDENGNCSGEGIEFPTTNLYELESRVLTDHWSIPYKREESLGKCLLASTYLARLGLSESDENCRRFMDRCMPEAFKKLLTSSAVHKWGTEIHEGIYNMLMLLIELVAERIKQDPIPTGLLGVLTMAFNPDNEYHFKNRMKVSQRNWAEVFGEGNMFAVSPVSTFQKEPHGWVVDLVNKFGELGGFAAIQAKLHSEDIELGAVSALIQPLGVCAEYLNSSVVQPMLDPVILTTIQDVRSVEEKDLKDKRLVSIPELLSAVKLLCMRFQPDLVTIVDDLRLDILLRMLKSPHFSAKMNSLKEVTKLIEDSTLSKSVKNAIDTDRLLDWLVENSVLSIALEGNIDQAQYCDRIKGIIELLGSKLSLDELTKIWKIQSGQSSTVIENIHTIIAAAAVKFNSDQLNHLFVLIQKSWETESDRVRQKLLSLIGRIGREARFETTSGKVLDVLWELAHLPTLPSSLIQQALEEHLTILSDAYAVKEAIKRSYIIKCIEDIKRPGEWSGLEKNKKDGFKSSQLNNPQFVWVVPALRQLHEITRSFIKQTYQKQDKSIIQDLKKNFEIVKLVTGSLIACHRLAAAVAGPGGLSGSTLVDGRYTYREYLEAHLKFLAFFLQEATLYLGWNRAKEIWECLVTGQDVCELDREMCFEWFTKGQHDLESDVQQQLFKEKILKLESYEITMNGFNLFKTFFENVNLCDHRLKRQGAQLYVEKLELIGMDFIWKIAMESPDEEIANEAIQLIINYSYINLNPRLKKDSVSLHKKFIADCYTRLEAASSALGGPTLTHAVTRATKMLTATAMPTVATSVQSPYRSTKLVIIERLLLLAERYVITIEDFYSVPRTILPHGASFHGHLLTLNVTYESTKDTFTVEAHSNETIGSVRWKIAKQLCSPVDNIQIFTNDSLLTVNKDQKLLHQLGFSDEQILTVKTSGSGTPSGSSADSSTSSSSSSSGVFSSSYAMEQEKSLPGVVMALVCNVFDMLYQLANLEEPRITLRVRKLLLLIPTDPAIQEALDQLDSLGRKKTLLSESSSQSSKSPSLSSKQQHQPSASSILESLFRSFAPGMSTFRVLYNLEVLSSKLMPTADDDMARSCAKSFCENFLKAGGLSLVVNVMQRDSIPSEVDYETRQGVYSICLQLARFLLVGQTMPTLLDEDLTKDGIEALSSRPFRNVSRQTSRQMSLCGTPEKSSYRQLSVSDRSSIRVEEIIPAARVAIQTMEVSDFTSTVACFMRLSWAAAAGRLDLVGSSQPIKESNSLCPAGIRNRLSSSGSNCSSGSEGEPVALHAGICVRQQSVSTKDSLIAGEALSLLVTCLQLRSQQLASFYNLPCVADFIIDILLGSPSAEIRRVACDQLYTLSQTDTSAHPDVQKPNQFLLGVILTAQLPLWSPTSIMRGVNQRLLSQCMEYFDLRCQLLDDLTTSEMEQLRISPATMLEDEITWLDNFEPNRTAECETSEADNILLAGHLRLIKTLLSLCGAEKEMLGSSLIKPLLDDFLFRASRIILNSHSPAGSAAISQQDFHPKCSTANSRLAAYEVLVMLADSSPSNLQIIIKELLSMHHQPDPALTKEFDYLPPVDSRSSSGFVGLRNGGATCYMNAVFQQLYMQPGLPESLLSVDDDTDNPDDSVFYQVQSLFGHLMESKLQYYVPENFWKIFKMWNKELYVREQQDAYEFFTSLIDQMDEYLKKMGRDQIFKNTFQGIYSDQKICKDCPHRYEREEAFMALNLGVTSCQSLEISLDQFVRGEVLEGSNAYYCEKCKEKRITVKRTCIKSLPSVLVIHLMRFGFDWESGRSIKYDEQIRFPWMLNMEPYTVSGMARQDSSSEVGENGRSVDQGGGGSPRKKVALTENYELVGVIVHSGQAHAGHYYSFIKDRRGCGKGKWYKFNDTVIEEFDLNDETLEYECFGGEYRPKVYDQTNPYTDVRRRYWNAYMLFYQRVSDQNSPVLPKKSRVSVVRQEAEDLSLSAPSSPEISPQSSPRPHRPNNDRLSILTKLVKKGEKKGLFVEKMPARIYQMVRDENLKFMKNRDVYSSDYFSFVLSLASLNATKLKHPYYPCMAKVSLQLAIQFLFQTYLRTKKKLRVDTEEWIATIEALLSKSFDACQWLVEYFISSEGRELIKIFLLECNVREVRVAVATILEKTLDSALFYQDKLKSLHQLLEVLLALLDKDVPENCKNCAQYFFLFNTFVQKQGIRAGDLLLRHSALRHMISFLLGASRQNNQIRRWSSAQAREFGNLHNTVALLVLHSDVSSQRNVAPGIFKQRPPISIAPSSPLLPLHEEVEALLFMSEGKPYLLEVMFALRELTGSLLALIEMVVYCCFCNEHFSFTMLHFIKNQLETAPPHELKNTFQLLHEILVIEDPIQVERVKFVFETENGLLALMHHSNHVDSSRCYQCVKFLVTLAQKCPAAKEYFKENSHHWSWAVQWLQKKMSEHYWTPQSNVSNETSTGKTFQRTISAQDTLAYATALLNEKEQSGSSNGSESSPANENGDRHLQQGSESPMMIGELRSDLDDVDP", "summary_of_the_method": "as §1"}, "USP25": {"biological_target": "T3, USP25 (UniProt Q9UHP3)", "T3 sequence (whole entry)": "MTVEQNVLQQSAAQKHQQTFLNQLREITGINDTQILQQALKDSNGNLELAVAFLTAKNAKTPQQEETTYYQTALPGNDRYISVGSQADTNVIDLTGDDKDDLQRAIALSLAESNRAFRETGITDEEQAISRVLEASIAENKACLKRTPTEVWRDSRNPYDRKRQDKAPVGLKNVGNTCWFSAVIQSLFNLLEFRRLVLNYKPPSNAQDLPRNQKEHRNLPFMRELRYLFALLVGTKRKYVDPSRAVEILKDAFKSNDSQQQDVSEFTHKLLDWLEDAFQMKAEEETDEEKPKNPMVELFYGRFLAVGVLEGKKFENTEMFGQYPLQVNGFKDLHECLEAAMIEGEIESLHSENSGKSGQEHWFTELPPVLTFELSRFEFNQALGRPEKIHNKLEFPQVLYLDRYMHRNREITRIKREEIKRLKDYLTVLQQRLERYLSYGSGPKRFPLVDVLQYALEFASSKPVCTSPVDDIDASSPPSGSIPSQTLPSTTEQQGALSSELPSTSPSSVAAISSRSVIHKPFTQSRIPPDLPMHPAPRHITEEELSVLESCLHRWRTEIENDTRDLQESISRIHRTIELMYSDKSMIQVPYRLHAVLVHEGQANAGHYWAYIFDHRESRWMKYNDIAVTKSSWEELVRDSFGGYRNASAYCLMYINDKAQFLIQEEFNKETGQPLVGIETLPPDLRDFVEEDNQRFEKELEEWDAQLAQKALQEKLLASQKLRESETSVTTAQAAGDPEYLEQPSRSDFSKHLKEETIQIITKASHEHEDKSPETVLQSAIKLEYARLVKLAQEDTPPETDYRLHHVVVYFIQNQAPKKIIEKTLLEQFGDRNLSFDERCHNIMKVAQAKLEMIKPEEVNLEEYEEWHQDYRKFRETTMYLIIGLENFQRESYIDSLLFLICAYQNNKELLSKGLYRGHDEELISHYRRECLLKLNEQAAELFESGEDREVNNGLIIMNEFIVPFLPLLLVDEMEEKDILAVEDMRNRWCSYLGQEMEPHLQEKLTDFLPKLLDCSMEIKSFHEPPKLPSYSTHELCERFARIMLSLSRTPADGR", "summary_of_the_method": "as §1"}, "USP28": {"biological_target": "T4, USP28 (UniProt Q96RU2)", "T4 sequence (whole entry)": "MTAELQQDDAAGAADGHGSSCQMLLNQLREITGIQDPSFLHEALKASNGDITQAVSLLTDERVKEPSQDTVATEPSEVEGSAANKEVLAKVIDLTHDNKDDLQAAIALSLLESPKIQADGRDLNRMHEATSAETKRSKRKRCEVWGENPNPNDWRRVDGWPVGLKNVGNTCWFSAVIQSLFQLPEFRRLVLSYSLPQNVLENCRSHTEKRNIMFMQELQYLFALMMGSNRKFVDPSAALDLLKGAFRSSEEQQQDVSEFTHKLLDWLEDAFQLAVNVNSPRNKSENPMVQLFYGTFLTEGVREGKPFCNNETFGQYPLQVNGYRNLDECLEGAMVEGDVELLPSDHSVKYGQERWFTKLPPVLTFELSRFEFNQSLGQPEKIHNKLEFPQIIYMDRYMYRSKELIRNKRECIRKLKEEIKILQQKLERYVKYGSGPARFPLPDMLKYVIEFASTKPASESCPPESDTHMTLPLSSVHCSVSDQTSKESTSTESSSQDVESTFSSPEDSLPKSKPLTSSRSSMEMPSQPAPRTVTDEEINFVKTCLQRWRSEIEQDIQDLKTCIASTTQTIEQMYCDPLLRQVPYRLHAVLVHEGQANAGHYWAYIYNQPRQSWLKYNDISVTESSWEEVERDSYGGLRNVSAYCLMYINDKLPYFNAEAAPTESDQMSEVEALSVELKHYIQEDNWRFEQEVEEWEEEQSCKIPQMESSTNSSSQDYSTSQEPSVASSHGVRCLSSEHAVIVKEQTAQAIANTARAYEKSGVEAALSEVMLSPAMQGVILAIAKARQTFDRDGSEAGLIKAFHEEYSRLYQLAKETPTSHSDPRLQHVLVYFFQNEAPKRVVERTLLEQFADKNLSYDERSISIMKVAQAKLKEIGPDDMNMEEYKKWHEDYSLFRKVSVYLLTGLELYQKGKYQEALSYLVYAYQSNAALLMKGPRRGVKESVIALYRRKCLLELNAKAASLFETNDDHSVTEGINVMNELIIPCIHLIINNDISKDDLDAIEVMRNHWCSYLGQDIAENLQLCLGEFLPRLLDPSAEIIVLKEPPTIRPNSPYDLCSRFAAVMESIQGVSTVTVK", "summary_of_the_method": "as §1"}}, "note": "A number with no mark means an inactive call.", "data": [{"smiles": "Cl.O=C(CCl)N1CCC(n2nc3ccccc3n2)CC1", "values": [{"measurement": "log2 ratio of Biotin-Ahx-Ub-VS probe labelling", "setting": "USP19", "value": -0.666}, {"measurement": "log2 ratio of Biotin-Ahx-Ub-VS probe labelling", "setting": "USP22", "value": -0.472}, {"measurement": "log2 ratio of Biotin-Ahx-Ub-VS probe labelling", "setting": "USP24", "value": "-1.08 (active)"}, {"measurement": "log2 ratio of Biotin-Ahx-Ub-VS probe labelling", "setting": "USP25", "value": -0.61}, {"measurement": "log2 ratio of Biotin-Ahx-Ub-VS probe labelling", "setting": "USP28", "value": -0.611}]}]}
